Sampled rows, rich in hits. Any-hit rate of the full collection: about 3.4%.
TEAD-YAP inh – TEAD-YAP interaction inhibition | HEK-TIYL cells, TEAD-Gal4/YAP UAS-luciferase luminescence | inhibition, % at 9.12 µM | 1.4% of 640,000 active; in the data active means inhibition above about 32%;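 further: 0% = median of test compound wells and 100% = reference inhibitor wells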
GPR151 activ – human GPR151 activation; Q8TDV0; PathHunter beta-arrestin GPR151 cells, luminescence; activation, % at 11.2 µM; 1% of 650,000 active; AID 1508602; in the data active means activation above about 4.9%;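 further: 0% = median of compound wells and 100% = cells with positive control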
FBW7 act – activators of human E3 ligase FBW7; Q969H0; AlphaScreen FBW7–phospho-cyclin E peptide binding, activator screen; normalized activity (activation), % at 26.1 µM; 0.13% of 650,000 active; AID 1259310; in the data active means normalized activity above about 1.9%;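 further: purified mutant Fbw7 with reduced substrate affinity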
Target sequence (Q969H0 whole entry, looked up): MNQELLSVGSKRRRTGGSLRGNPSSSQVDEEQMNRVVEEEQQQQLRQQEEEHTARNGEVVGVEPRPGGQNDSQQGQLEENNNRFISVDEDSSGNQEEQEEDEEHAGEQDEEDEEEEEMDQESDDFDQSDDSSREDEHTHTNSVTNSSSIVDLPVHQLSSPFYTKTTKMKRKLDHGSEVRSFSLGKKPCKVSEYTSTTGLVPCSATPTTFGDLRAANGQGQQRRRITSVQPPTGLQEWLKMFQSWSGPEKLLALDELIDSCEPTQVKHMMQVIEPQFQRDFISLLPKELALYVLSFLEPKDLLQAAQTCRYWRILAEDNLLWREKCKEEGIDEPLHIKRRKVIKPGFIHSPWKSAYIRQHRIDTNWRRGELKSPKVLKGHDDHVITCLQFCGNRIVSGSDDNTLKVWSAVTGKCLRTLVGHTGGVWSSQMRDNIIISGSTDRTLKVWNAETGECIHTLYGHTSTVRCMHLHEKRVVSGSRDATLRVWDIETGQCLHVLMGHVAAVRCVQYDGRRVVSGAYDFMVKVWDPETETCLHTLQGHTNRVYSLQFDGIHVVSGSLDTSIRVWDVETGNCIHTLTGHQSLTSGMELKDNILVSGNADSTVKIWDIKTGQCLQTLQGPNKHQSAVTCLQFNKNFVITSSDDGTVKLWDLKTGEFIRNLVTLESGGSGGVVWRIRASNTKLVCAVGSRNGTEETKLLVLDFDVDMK
MITF primary – human MITF inhibition, primary screen. AID 1259374. inhibition, % at 2.6 µM. O75030. 0.91% of 650,000 active. AlphaScreen MITF homodimerization, bead proximity signal; in the data active means inhibition above about 50%;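 further: 0% = vehicle wells with protein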
An asterisk follows results filed as active.

SMILES | TEAD-YAP inh | GPR151 activ | FBW7 act | MITF primary
Cc1cc(C)c(NS(=O)(=O)c2ccc3[nH]c(=O)oc3c2)c(C)c1 | 4.6 | -0.6 | 6.3* | 13.6
COc1ccc(CCNc2nc(NC3CCC(O)CC3)nc3c2ncn3-c2ccsc2)cc1 (stereo not given) | 48.4* | 1.5 | 0.0 | 20.1
O=C(/C=C/Nc1ccccc1Br)c1ccccc1 | 82.7* | -5.8 | -0.3 | 9.3
CCCCCCCc1c2c(C)c(C(=O)OCC)nc-2cc2n1CC(C)=C2C | 42.0* | 2.2 | -0.1 | 10.5
CCCCC(=O)N/N=C(\C)CC(=O)Nc1cccc(C)c1 | -11.1 | -1.2 | -0.1 | 8.9
Cc1ccc(C)c(S(=O)(=O)Nc2ccc(I)cc2)c1 | 46.6* | 0.3 | 0.1 | 4.7
C=CCCSc1nc2[nH]ncc2c(=O)n1-c1ccccc1Br | -1.8 | -2.5 | 0.1 | 17.3
Cc1ccnc(Nc2nc(-c3cccs3)cs2)c1 | -30.4 | -0.5 | 0.3 | 26.0
CC(C)CC(OC(=O)CN1C(=O)COc2ccccc21)C(=O)NC1CCCCC1 (stereo not given) | 5.7 | 0.0 | 0.1 | 1.0
CC[n+]1c(/C=C/c2ccc(N(C)C)cc2)sc2ccccc21 | 53.8* | -0.4 | 0.3 | 18.9
Cn1cc(-c2ccc3cnc(Nc4ccc(-n5cnc(-c6ccccn6)n5)cc4)nc3c2)cn1 | 95.6* | 0.3 | -0.2 | -2.5
CC(=O)Nc1ccc(Nc2nc(Nc3ccc4ncccc4c3)nc3c2ncn3-c2ccccc2)cc1 | 40.2* | 1.0 | 0.2 | 1.5
COc1cc(C(=O)Nc2nc(-c3ccc(C)cc3C)cs2)cc(OC)c1OC | 32.3* | 1.0 | -0.1 | 4.0
CCCNc1nc(Nc2ccc3ncccc3c2)nc2c1ncn2C(C)C | -9.1 | -0.6 | 0.0 | 2.1
COc1ccccc1NS(=O)(=O)c1cc(C)ccc1OC | -5.5 | 1.0 | 0.5 | 1.8
NNC(=O)c1cncn1-c1ccccc1 | 37.1* | 0.0 | -0.1 | -16.0
O=C(Nc1ccc(Br)cc1)/C(=C/c1cccc([N+](=O)[O-])c1)NC(=O)c1cccc(Cl)c1 | 7.9 | -1.0 | 0.2 | 19.6
COc1ccc(CN(C(=O)c2ccco2)c2ccccc2C(=O)O)cc1 | -2.3 | 0.8 | -0.1 | -4.7
C[C@H](Nc1ccc(C(F)(F)F)cc1[N+](=O)[O-])C(=O)Nc1nc2ccccc2[nH]1 | 32.5* | 0.1 | -0.3 | -4.2
Cc1ccc(Nc2nc(-c3cccnc3)cs2)c(C)c1 | 48.6* | -3.5 | 0.1 | 11.6
COCc1cc(CN2CCN3C(=O)[C@H](Cc4ccc(O)cc4)NC(=O)[C@H]3C2)ccc1OC | 2.8 | 0.4 | 0.5 | 16.0
COc1ccc(-n2cc(-c3ccccc3)[n+]3c2SCC3)cc1 | 58.9* | -0.1 | 0.2 | -0.5
Cc1ncc(CO)c(/C=N/Nc2ccc(C(F)(F)F)cc2[N+](=O)[O-])c1O | 4.1 | 0.7 | 0.0 | -9.7
COCC(C)NC(=O)/C=C/c1cc(OC)c(OC)c(OC)c1 (stereo not given) | 13.7 | 2.9 | 0.3 | 13.0
Cc1cc(NC(=O)c2ccc(Br)cc2)c(C)cc1O | 24.0 | 2.2 | -0.2 | -8.6
SMILES | TEAD-YAP inh | GPR151 activ | FBW7 act | MITF primary
O=C(CSc1nc2ncccc2[nH]1)Nc1ccc(Cl)c(F)c1 | 1.7 | -0.2 | 0.2 | -2.4
COCCNc1nc(-c2ccc3[nH]ccc3c2)ccc1C(=O)N1CCN(C)CC1 | -10.7 | -0.1 | 0.2 | -7.2
CC(C)N(CCNc1nc(Nc2nc3ccccc3n2C)nc2c1ncn2C(C)C)C(C)C | 42.9* | 0.5 | -0.3 | -6.7
C=CCNCCOc1cc(C)cc(C(C)C)c1 | -12.9 | -1.0 | 0.3 | -19.1
CCCCC(=O)NC(c1ccc(C)cc1)c1ccc2cccnc2c1O (stereo not given) | 85.5* | -0.1 | -0.4 | 14.2
CCOC(=O)C1CCCN(S(=O)(=O)c2cccc3nonc23)C1 (stereo not given) | -13.2 | -1.1 | 0.1 | 3.5
COc1cc(Nc2nc(NCc3cccnc3)c3ncn(-c4ccccc4)c3n2)cc(OC)c1OC | 1.3 | 1.1 | 0.0 | 12.1
CC(=O)Oc1cccc(C(=O)Nc2ccccc2O)c1 | -13.9 | 0.9 | 0.2 | 16.4
NC(=O)N/N=C/c1cn(-c2ccccc2)nc1-c1cccs1 | -24.3 | 0.4 | 0.1 | -5.5
Cc1ccccc1N1CC(O)(c2cccc([N+](=O)[O-])c2)[N+]2=C1CCCC2 (stereo not given) | -6.8 | 2.4 | -0.2 | -6.0
COc1cc2c(cc1OC)n(CC(=O)NCCC(C)C)n1c(C)cc(=O)nc21 | -2.8 | 0.1 | -0.3 | -2.2
CCOC(=O)c1c(C)[nH]c(C(=O)C(C)Nc2ccccc2OCC)c1C (stereo not given) | -2.6 | -0.2 | -0.3 | 5.4
O=C(Nc1ccc2[nH]ncc2c1)c1ccc(OC2CCN(Cc3ccccc3)CC2)nc1 | 43.9* | 0.8 | -0.2 | 21.1
O=C(Nc1sccc1C(=O)Nc1cccc([N+](=O)[O-])c1)c1ccco1 | 39.1* | 2.1 | -0.2 | 2.6
CC(C)Oc1ccc(/C=C/c2ccc3cccc(O)c3n2)cc1 | 79.7* | -8.7 | 0.1 | 5.3
O=C1NCCN(Cc2cccc(Oc3ccccc3)c2)C1CC(=O)N1CCCCCC1 (stereo not given) | -6.9 | 1.8 | -0.1 | -4.4
COC(=O)c1ccc(/C=C(\C#N)c2nc3ccc(C)cc3[nH]2)cc1 | -4.0 | -0.8 | 0.2 | 11.8
CCCS(=O)(=O)c1c(S(=O)(=O)CCC)c2ccc(C(C)=O)cn2c1C(=O)c1ccc(C)cc1 | 4.9 | 1.2 | 0.1 | 14.6
O=C(/C=C/c1ccccc1)N1CCN(Cc2nc(-c3ccc(F)cc3)cs2)CC1 | 38.6* | 0.5 | -0.1 | 9.7
O=C1C(NC2CCCC2)=C(N2CCCCC2)C(=O)c2ccccc21 | 85.9* | -2.2 | 0.4 | 11.4
CCC(CC)C(=O)Nc1cccc(C(=O)Nc2ccc3c(c2)OCCO3)c1 | -66.1 | 0.9 | -0.1 | 9.2
COc1ccc(-c2cc(C(=O)NCCOc3ccccc3)ccn2)cn1 | 2.2 | 0.4 | 0.1 | 5.9
OCCOCCN1CCN(Cc2cccc3ccccc23)CC1 | -1.3 | 0.8 | 0.0 | 5.7
O=C(O)c1ccc(N2N=C(c3ccccc3)/C(=C\c3cccc([N+](=O)[O-])c3O)C2=O)cc1 | -12.9 | -1.8 | -0.3 | 8.0
Cc1ccc(CN[C@H]2C[C@H]3C(=O)N[C@@H](C(C)C)C(=O)N3C2)cc1F | -8.8 | -0.6 | -0.1 | -6.1
SMILES | TEAD-YAP inh | GPR151 activ | FBW7 act | MITF primary
COc1ccc(C)cc1NC(=O)c1cc(S(=O)(=O)N2CCCCC2C)ccc1F (stereo not given) | 2.0 | 1.2 | 0.1 | 13.7
COc1cccc(NC(=O)c2ccc(F)c(S(=O)(=O)N(C)Cc3ccccc3)c2)c1 | -3.9 | 2.3 | 0.0 | -6.0
Nc1nc(C2CC2)c(Sc2sc(N)nc2C2CC2)s1 | 34.8* | 0.5 | -0.2 | 7.0
CCN1CCN(Cc2ccc3cccnc3c2O)CC1 | 29.4 | 3.1 | -0.7 | 94.1*
Cc1cc2nc3s/c(=C/c4cc5c(cc4[N+](=O)[O-])OCO5)c(=O)n3c2cc1C | -5.5 | 1.9 | 0.0 | 0.5
CC(=O)c1ccccc1OCC(=O)c1ccc(C)cc1 | -29.3 | 0.9 | -0.1 | -12.8
O=C1CC(C(=O)Nc2ccccc2Cl)SC(=Nc2ccccc2)N1 (stereo not given) | 3.7 | -1.8 | 0.0 | 2.6

Screening results: PubChem, The Scripps Research Institute Molecular Screening Center
